Data from PubChem BioAssay (NCI).
About 83,000 compounds went through this panel and 20% of them were active in at least one assay; those are over-represented in the sample as a whole.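 Method: cells in 96-well plates; compound added at one concentration; 48 h incubation; percent growth measured; values under 10 scored active.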 Active and inactive are the calls of the source.

How the values were obtained:
Experiment in all cases: NCI-60 one-dose screen, 48 h (100 = growth as untreated, 0 = no growth, -100 = all killed)
Details in all cases: 10 µM unless noted
HCT-15 colon = tested on: HCT-15 colon
HT29 colon = tested on: HT29 colon
SNB-75 CNS = tested on: SNB-75 CNS
SNB-19 CNS = tested on: SNB-19 CNS
U251 CNS = tested on: U251 CNS
UACC-62 melanoma = tested on: UACC-62 melanoma
LOX IMVI melanoma = tested on: LOX IMVI melanoma
SK-MEL-28 melanoma = tested on: SK-MEL-28 melanoma
SK-MEL-5 melanoma = tested on: SK-MEL-5 melanoma
PC-3 prostate = tested on: PC-3 prostate

Measured: growth

Cc1c2cc[nH]c(=O)c2c(C)c2c1[nH]c1cc(OCCN3CCN(C)CC3)ccc12
active: HT29 colon -7.17% | SNB-75 CNS 7.53% | UACC-62 melanoma 5.81% | LOX IMVI melanoma -62.3% | SK-MEL-28 melanoma 5.74%
inactive: HCT-15 colon 10.1% | SNB-19 CNS 12.9% | U251 CNS 17%

O=[N+]([O-])CC(c1ccccc1F)c1c[nH]c2ccccc12 (stereo not drawn)
inactive: HCT-15 colon 39.3% | HT29 colon 23.6% | SNB-75 CNS 54.9% | SNB-19 CNS 80.5% | U251 CNS 65.6% | SK-MEL-5 melanoma 81.5% | LOX IMVI melanoma 61% | SK-MEL-28 melanoma 78.2%

N#Cc1c(-c2cccc([N+](=O)[O-])c2)nc(SCC(=O)c2ccc(Cl)cc2)[nH]c1=O
inactive: HCT-15 colon 103% | HT29 colon 105% | SNB-75 CNS 72.2% | SNB-19 CNS 92.8% | U251 CNS 97.3% | UACC-62 melanoma 93.6% | LOX IMVI melanoma 96%

Cc1cc2nc3c4cc(C=O)ccc4n(CCN(C)C)c3nc2cc1C
inactive: SNB-75 CNS 28.2% | SNB-19 CNS 28.1% | U251 CNS 16.8% | UACC-62 melanoma 21.5% | SK-MEL-28 melanoma 37.1%
active: HCT-15 colon 2.81% | HT29 colon 6.7% | SK-MEL-5 melanoma 6.63% | LOX IMVI melanoma -40.5%

Cc1cc2nc3c4cc([N+](=O)[O-])ccc4n(CCN(C)C)c3nc2cc1C
active: HCT-15 colon -15.7% | HT29 colon 4.93% | SNB-75 CNS -6.58% | SNB-19 CNS 8.53% | U251 CNS 1.87% | SK-MEL-5 melanoma -73.4% | UACC-62 melanoma -58.7% | LOX IMVI melanoma -48.7% | SK-MEL-28 melanoma 2.33%

COc1cc(/C=C\C(=O)O)ccc1OCc1ccccc1
inactive: HCT-15 colon 107% | HT29 colon 105% | SNB-75 CNS 103% | SNB-19 CNS 99.2% | PC-3 prostate 92.8% | SK-MEL-5 melanoma 94.2% | UACC-62 melanoma 93.2%

Cc1ccc(CNc2c3ccccc3nc3cc(NC(=O)CCN4CCCC4)ccc23)cc1
inactive: SNB-19 CNS 17.8% | SK-MEL-5 melanoma 42.3% | UACC-62 melanoma 36.1% | SK-MEL-28 melanoma 53.6%
active: HCT-15 colon 7.15% | HT29 colon 0.938% | SNB-75 CNS 4.1% | U251 CNS -55.3% | LOX IMVI melanoma -86.4%

CC(C)c1ccc(Nc2ccc3c(OCCCN4CCN(C)CC4)cccc3n2)cc1
active: HCT-15 colon -35.9% | HT29 colon -50.3% | UACC-62 melanoma 1.02% | LOX IMVI melanoma -70.7%
inactive: SNB-75 CNS 68.9% | SNB-19 CNS 63.7% | U251 CNS 23.9% | SK-MEL-5 melanoma 58.3% | SK-MEL-28 melanoma 13.7%

COC(=O)CNC(=O)[C@]12CCC(C)(C)C[C@H]1C1=CC[C@@H]3[C@@]4(C)Cc5c([nH]c6ccccc56)C(C)(C)[C@@H]4CC[C@@]3(C)[C@]1(C)CC2
inactive: HCT-15 colon 87.7% | HT29 colon 81% | SNB-75 CNS 87.6% | SNB-19 CNS 92.2% | U251 CNS 82.3% | SK-MEL-5 melanoma 98.1% | UACC-62 melanoma 81.7% | LOX IMVI melanoma 94% | SK-MEL-28 melanoma 96.7%

O=[N+]([O-])c1ccc(NC(=S)N/N=C/c2cc3ccccc3n3nnnc23)cc1
inactive: HCT-15 colon 27.3% | HT29 colon 99.8% | SNB-75 CNS 58.2% | SNB-19 CNS 29.8% | U251 CNS 30.2% | SK-MEL-5 melanoma 71% | UACC-62 melanoma 65.4% | LOX IMVI melanoma 39.2% | SK-MEL-28 melanoma 79%

CCNc1nc2ccc(Nc3ccnc4cc(Cl)ccc34)cc2[nH]1
inactive: HCT-15 colon 89.8% | HT29 colon 51.1% | SNB-75 CNS 87.3% | SNB-19 CNS 84.8% | U251 CNS 75.2% | PC-3 prostate 63.9% | LOX IMVI melanoma 70.6% | SK-MEL-28 melanoma 99.5%

N/C(=N\C(N)=N\c1nc2ccccc2s1)c1cccc(Cl)c1
inactive: HCT-15 colon 32.1% | HT29 colon 95.1% | SNB-75 CNS 95.2% | SNB-19 CNS 97.1% | U251 CNS 48.3% | SK-MEL-5 melanoma 104% | UACC-62 melanoma 86.2% | LOX IMVI melanoma 44.1% | SK-MEL-28 melanoma 104%

COc1cc2cc(Oc3cccc(NC(=O)Nc4cc(C(F)(F)F)cc(C(F)(F)F)c4)c3)c(C)nc2cc1OC
inactive: SNB-19 CNS 15.5%
active: HCT-15 colon 2.75% | HT29 colon 4.89% | SNB-75 CNS 9.73% | U251 CNS -26.5% | SK-MEL-5 melanoma -58.5% | UACC-62 melanoma -34.6% | LOX IMVI melanoma 1.98% | SK-MEL-28 melanoma 7.66%

CC(=O)c1ccc(NS(=O)(=O)c2cccc(C(=O)Nc3ccc(Br)cc3)c2)cc1
inactive: HCT-15 colon 68.2% [25 µM] | HT29 colon 87.4% [25 µM] | SNB-75 CNS 78.3% [25 µM] | SNB-19 CNS 60.4% [25 µM] | U251 CNS 70.8% [25 µM] | UACC-62 melanoma 26.5% [25 µM] | LOX IMVI melanoma 62.7% [25 µM] | SK-MEL-28 melanoma 77.9% [25 µM]
active: SK-MEL-5 melanoma -19.8% [25 µM]

COc1cc2cc(CN3CCN(c4nccc(-c5ccc6ccccc6c5)n4)CC3)c(=O)[nH]c2cc1OC
inactive: HCT-15 colon 21.2% | HT29 colon 69% | SNB-75 CNS 104% | SNB-19 CNS 76.7% | U251 CNS 22.9% | SK-MEL-5 melanoma 85.4% | UACC-62 melanoma 95.1% | LOX IMVI melanoma 90.2% | SK-MEL-28 melanoma 102%

N#CC(C#N)=Cc1cc2ccccc2nc1Oc1ccc(C(F)(F)F)cc1
inactive: HCT-15 colon 85.1% | HT29 colon 100% | SNB-75 CNS 84.2% | SNB-19 CNS 93.2% | U251 CNS 91.2% | SK-MEL-5 melanoma 94.7% | UACC-62 melanoma 78.4% | SK-MEL-28 melanoma 104%

[O-][n+]1c(Cl)cc(Cl)c2ccccc21
inactive: HCT-15 colon 99.8% | HT29 colon 122% | SNB-75 CNS 101% | SNB-19 CNS 102% | U251 CNS 92.9% | SK-MEL-5 melanoma 109% | UACC-62 melanoma 98.9% | LOX IMVI melanoma 97.4% | SK-MEL-28 melanoma 104%

Cc1cc2nc3c4cccc(O)c4n(CCN(C)C)c3nc2cc1C
inactive: HCT-15 colon 21.6% | HT29 colon 31.1% | SNB-75 CNS 25.8% | SNB-19 CNS 38.4% | U251 CNS 35.5% | SK-MEL-5 melanoma 39.3% | UACC-62 melanoma 49.5% | SK-MEL-28 melanoma 75.6%
active: LOX IMVI melanoma 8.06%

COc1cc2c(c(OC)c1OC)-c1ccc(NNC(=S)N(Cc3cccc(C[N+](Cc4cccc(CNC56CC7CC(CC(C7)C5)C6)c4)(Cc4cccc(CNC56CC7CC(CC(C7)C5)C6)c4)Cc4cccc(CN(C(=S)NNc5ccc6c(cc5=O)[C@@H](NC(C)=O)CCc5cc(OC)c(OC)c(OC)c5-6)C56CC7CC(CC(C7)C5)C6)c4)c3)C34CC5CC(CC(C5)C3)C4)c(=O)cc1[C@@H](NC(C)=O)CC2 (stereo partly drawn)
active: HCT-15 colon 9.96% | HT29 colon -5.79% | U251 CNS 5.78% | SK-MEL-5 melanoma -94.2% | LOX IMVI melanoma -20.1%
inactive: SNB-75 CNS 31.7% | SNB-19 CNS 16% | UACC-62 melanoma 15.5% | SK-MEL-28 melanoma 33.3%

COc1ccc(C(=O)NNc2nc(Cl)nc(N3CCN(C(c4ccccc4)c4ccccc4)CC3)n2)cc1
inactive: SNB-75 CNS 61.5% | SNB-19 CNS 45.4% | U251 CNS 71.4% | SK-MEL-5 melanoma 90.7% | UACC-62 melanoma 33.1% | SK-MEL-28 melanoma 53.9%
active: HCT-15 colon -37% | HT29 colon -57.3% | LOX IMVI melanoma -64.3%

Cc1cccc(-c2cn3ccnc3c(-c3ccc4ncn(Cc5ccccc5)c4c3)n2)c1
inactive: HCT-15 colon 64.8% | HT29 colon 58% | SNB-75 CNS 78.3% | SNB-19 CNS 97.4% | U251 CNS 80.6% | SK-MEL-5 melanoma 89.9% | UACC-62 melanoma 97.5% | LOX IMVI melanoma 85.2% | SK-MEL-28 melanoma 101%

N/C(=N\C(N)=N\c1nc2ccccc2s1)c1ccnc(Br)c1
inactive: HCT-15 colon 19.6% | HT29 colon 10.2% | SNB-19 CNS 39.1% | U251 CNS 26.3% | SK-MEL-5 melanoma 27.1% | UACC-62 melanoma 27.7% | LOX IMVI melanoma 33.8% | SK-MEL-28 melanoma 57.2%
active: SNB-75 CNS -13.2%

Cc1cc(C(=O)/C=C/c2ccc[nH]2)ccc1-n1ccc(C(F)(F)F)n1
inactive: HCT-15 colon 84.1% | HT29 colon 89.9% | SNB-75 CNS 63.2% | SNB-19 CNS 85.1% | U251 CNS 25.9% | SK-MEL-5 melanoma 98.2% | UACC-62 melanoma 84% | LOX IMVI melanoma 90.8% | SK-MEL-28 melanoma 100%

CNC(=O)c1cccc(Cn2nc(C)c(NC(=O)c3ccc(COc4ccc(C(F)(F)F)cc4C)cc3)c2C)n1
inactive: HCT-15 colon 49.4% | HT29 colon 42% | SNB-75 CNS 80.9% | SNB-19 CNS 47.8% | U251 CNS 44.7% | UACC-62 melanoma 63% | LOX IMVI melanoma 55.2% | SK-MEL-28 melanoma 70.5%
active: SK-MEL-5 melanoma -6.19%

Cc1ccc(-c2nc3ccccn3c2/C=C2/C(=O)Nc3cc(Cl)ccc32)cc1
inactive: HCT-15 colon 53.3% | HT29 colon 66.5% | SNB-75 CNS 61.8% | SNB-19 CNS 87.5% | U251 CNS 96.4% | SK-MEL-5 melanoma 71.9% | UACC-62 melanoma 74.1% | LOX IMVI melanoma 53.8% | SK-MEL-28 melanoma 91.8%

CN[C@@H](C)C(=O)N[C@H]1CCS[C@H]2CC(C)(C)[C@@H](C(=O)N[C@H]3c4ccccc4C[C@H]3OCC#CC#CCO[C@@H]3Cc4ccccc4[C@@H]3NC(=O)[C@H]3N4C(=O)[C@@H](NC(=O)[C@H](C)NC)CCS[C@H]4CC3(C)C)N2C1=O
inactive: HCT-15 colon 109% | HT29 colon 112% | SNB-75 CNS 16.5% | SNB-19 CNS 97.1% | U251 CNS 100% | SK-MEL-5 melanoma 66.2% | UACC-62 melanoma 102% | LOX IMVI melanoma 69.7%

C=C1C(=O)O[C@H]2[C@H]1CC/C(COC(=O)NCc1c[nH]c3ccc(F)cc13)=C\CC[C@@]1(C)O[C@@H]21
active: HCT-15 colon -63.9% | HT29 colon -50.2% | SK-MEL-5 melanoma -14.9% | UACC-62 melanoma -75.1% | LOX IMVI melanoma -83.4% | SK-MEL-28 melanoma -62.5%
inactive: SNB-75 CNS 26.4% | SNB-19 CNS 39.5% | U251 CNS 18.7%

C=C(CBr)[C@@H]1CC[C@]2(COC(C)=O)CC[C@]3(C)[C@H](CC[C@@H]4[C@@]5(C)CCCNC(C)(C)[C@@H]5CC[C@]43C)[C@@H]12
inactive: HCT-15 colon 24.8% | HT29 colon 29.1% | SNB-75 CNS 79.8% | SNB-19 CNS 64.2% | U251 CNS 37% | SK-MEL-5 melanoma 19.9% | UACC-62 melanoma 24.8% | LOX IMVI melanoma 23.5% | SK-MEL-28 melanoma 60.7%
